Test results from the supplement of paper PMC9694430.

How the values were obtained:
Experiment in all cases: thermal shift delta Tm vs DMSO control; higher = stronger stabilization (binding)
Settings in all cases: 12.5 µM; protein concentration 2 µM
LOC_OS01G57100-cb003 = system: LOC_OS01G57100-cb003
Outline: (§1)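 Rice kinase domain constructs, made in E. coli and purified, were placed in 96-well plates at 2 μM in 19.5 μl of 100 mM potassium phosphate pH 7.5, 150 mM NaCl, 10% glycerol and 5 × SYPRO Orange, with compound in DMSO. A temperature ramp from 25°C to 95°C at 0.05°C/s was used for differential scanning fluorimetry. The melting temperature shift is a triplicate mean compared with DMSO-only protein, derived from Boltzmann fits.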

LOC_OS01G60330-cb001 = system: LOC_OS01G60330-cb001
Outline: as §1

LOC_OS01G60700-cb002 = system: LOC_OS01G60700-cb002
Outline: as §1

LOC_OS01G63280-cb003 = system: LOC_OS01G63280-cb003
Outline: as §1

LOC_OS01G67340-cb003 = system: LOC_OS01G67340-cb003
Outline: as §1

LOC_OS01G70970-cb002 = system: LOC_OS01G70970-cb002
Outline: as §1

LOC_OS02G07810-cb001 = system: LOC_OS02G07810-cb001
Outline: as §1

LOC_OS02G08530-cb003 = system: LOC_OS02G08530-cb003
Outline: as §1

LOC_OS02G14120-cb001 = system: LOC_OS02G14120-cb001
Outline: as §1

LOC_OS02G17970-cb001 = system: LOC_OS02G17970-cb001
Outline: as §1

LOC_OS02G45750-cb003 = system: LOC_OS02G45750-cb003
Outline: as §1

LOC_OS02G54510-cb004 = system: LOC_OS02G54510-cb004
Outline: as §1

LOC_OS03G04050-cb001 = system: LOC_OS03G04050-cb001
Outline: as §1

LOC_OS03G12390-cb001 = system: LOC_OS03G12390-cb001
Outline: as §1

LOC_OS03G27990-cb004 = system: LOC_OS03G27990-cb004
Outline: as §1

LOC_OS03G50450-cb001 = system: LOC_OS03G50450-cb001
Outline: as §1

LOC_OS03G50810-cb003 = system: LOC_OS03G50810-cb003
Outline: as §1

LOC_OS04G35114-cb001 = system: LOC_OS04G35114-cb001
Outline: as §1

LOC_OS04G38480-cb003 = system: T1, LOC_OS04G38480-cb003
T1 sequence (whole entry): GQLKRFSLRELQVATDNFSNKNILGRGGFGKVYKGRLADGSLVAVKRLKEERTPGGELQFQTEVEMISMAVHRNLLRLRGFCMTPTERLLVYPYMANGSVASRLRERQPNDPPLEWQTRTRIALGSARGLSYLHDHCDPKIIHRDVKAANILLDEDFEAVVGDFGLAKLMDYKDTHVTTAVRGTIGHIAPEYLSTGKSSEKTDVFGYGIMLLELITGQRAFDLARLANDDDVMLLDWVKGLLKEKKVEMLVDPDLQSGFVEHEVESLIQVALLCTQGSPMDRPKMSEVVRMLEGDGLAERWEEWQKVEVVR
Outline: as §1

LOC_OS04G41100-cb001 = system: T2, LOC_OS04G41100-cb001
T2 sequence (whole entry): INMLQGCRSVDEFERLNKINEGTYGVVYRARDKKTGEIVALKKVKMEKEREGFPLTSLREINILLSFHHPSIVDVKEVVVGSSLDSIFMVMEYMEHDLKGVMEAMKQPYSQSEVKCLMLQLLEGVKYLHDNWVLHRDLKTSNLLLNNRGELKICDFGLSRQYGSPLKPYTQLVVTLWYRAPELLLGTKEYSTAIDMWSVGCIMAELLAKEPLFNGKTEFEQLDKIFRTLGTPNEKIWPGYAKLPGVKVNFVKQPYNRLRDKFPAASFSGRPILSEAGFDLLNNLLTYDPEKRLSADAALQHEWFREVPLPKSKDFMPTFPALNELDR
Outline: as §1
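Also: purified Escherichia coli-expressed rice kinase domain construct.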

Row | SMILES | thermal shift delta Tm (LOC_OS01G57100-cb003) [°C] | thermal shift delta Tm (LOC_OS01G60330-cb001) [°C] | thermal shift delta Tm (LOC_OS01G60700-cb002) [°C] | thermal shift delta Tm (LOC_OS01G63280-cb003) [°C] | thermal shift delta Tm (LOC_OS01G67340-cb003) [°C] | thermal shift delta Tm (LOC_OS01G70970-cb002) [°C] | thermal shift delta Tm (LOC_OS02G07810-cb001) [°C] | thermal shift delta Tm (LOC_OS02G08530-cb003) [°C] | thermal shift delta Tm (LOC_OS02G14120-cb001) [°C] | thermal shift delta Tm (LOC_OS02G17970-cb001) [°C] | thermal shift delta Tm (LOC_OS02G45750-cb003) [°C] | thermal shift delta Tm (LOC_OS02G54510-cb004) [°C] | thermal shift delta Tm (LOC_OS03G04050-cb001) [°C] | thermal shift delta Tm (LOC_OS03G12390-cb001) [°C] | thermal shift delta Tm (LOC_OS03G27990-cb004) [°C] | thermal shift delta Tm (LOC_OS03G50450-cb001) [°C] | thermal shift delta Tm (LOC_OS03G50810-cb003) [°C] | thermal shift delta Tm (LOC_OS04G35114-cb001) [°C] | thermal shift delta Tm (LOC_OS04G38480-cb003) [°C] | thermal shift delta Tm (LOC_OS04G41100-cb001) [°C]
1 | CCn1c2ccccc2c2cc(Nc3ccnc(NCCCN4CCOCC4)n3)ccc21 | 0.92 | 1.04 | 0.87 | 0.29 | 0.51 | 0.28 | 0.54 | 1.04 | -0.17 | 0.22 | 0.77 | 0.13 | 0.05 | -0.48 | 0.11 | 0.22 | 0.04 | 1.09 | 1.71 | 0.46
2 | Cc1ccc(Nc2nccc(N(C)c3ccc4c(C)n(C)nc4c3)n2)cc1S(N)(=O)=O [Pazopanib] | 0.76 | 3.85 | 1.11 | 0.59 | 0.96 | 0.44 | 0.68 | 1.82 | 3.43 | 0.74 | 3.24 | 0.61 | 0.35 | 0.19 | 0.23 | 0.21 | 0.98 | 4.53 | 1.63 | 3.44
3 | Clc1ccc(C2(c3ccc(-c4cn[nH]c4)cc3)CCNCC2)cc1 | 1.65 | 0.98 | 0.54 | 0.22 | -0.1 | 0.01 | 1.21 | 0.59 | 0.25 | 1.03 | -0.2 | 0.04 | 0.31 | 0.47 | 0.05 | 0.32 | 0.32 | 0.57 | 0.33 | 0.38
4 | OC(c1cc(-c2ccc(Cl)cc2)nc2ccccc12)C1CCCCN1 (stereo not given) [Vacquinol-1] | 2.48 | 1.32 | 1.39 | 0.78 | 1.06 | 0.39 | 0.67 | 0.72 | 0.39 | 0.79 | 1.11 | -0.34 | 0.42 | 0.39 | 0.57 | 1.11 | 0.65 | 0.88 | 1.95 | 0.59
5 | COc1ccccc1-c1cc(Nc2cccc(CS(N)(=O)=O)c2)ncn1 | 2.72 | 0.45 | 1.21 | 0.28 | 0.81 | 0.41 | 0.75 | 1.15 | 1.66 | 1.02 | 3.96 | 0.61 | 0.43 | 0.77 | 0.57 | 0.51 | 0.56 | 1.63 | 2.33 | 0.8
6 | CCN(CC)CCCC(C)Nc1ccnc2cc(Cl)ccc12 (stereo not given) [Chloroquine Phosphate] | 0.41 | 0.19 | 0.9 | -0.08 | 0.32 | -0.07 | 0.25 | 0.31 | 0.87 | -0.06 | 0.61 | 0.18 | 0.45 | 0 | 0.19 | 0.25 | 0.19 | 0.59 | 2.48 | 0.64
7 | C[C@H](Nc1ncnc2nc[nH]c12)c1cc2cccc(Cl)c2c(=O)n1-c1ccccc1 [Duvelisib (IPI-145, INK1197)] | -0.45 | 0.3 | 1.43 | 0.2 | 0.06 | 0.33 | 0.73 | 0.77 | 0.47 | 0.68 | -1.36 | 2.02 | -0.19 | -0.34 | -0.31 | 0.38 | 0.72 | -1.37 | 0.01 | 0.58
8 | O=C1Nc2ccc(I)cc2/C1=C/c1cc(Br)c(O)c(Br)c1 | 7.97 | 7.94 | 2.48 |  |  | 2.79 | 3.4 | 4.19 | 5.66 | 3.87 | 0 | 1.04 | 0.81 | 6.08 | 2.06 | 1.49 | 4.01 | 1.76 | -0.73 | 0.75
9 | COc1cc(OC)cc(-c2cc3cnc(N)nc3nc2NC(=O)NC(C)(C)C)c1 | 1.18 | 0.3 | 0.16 | 0.24 | -0.11 | 0.35 | -0.88 | 0.52 | 0.72 | -0.49 | 0.88 | 0.19 | 0.34 | 0.31 | 0.16 | 0.18 | 0.24 | 0 | 0.52 | 0.39
10 | Nc1cccc(S(=O)(=O)N2CCCN(S(=O)(=O)c3ccc4c(c3)OCCO4)CC2)c1 | 0.46 | 0.53 | 0.59 | -0.02 | 0.27 | 0.17 | 0.54 | 0.32 | 0.21 | 0.7 | 0.54 | 0.12 | 0.38 | 0.13 | 0.13 | 0.24 | 0.28 | 0.8 | 1.86 | 0.33
11 | COC(=O)[C@]12CCC(C)(C)C[C@H]1[C@H]1C(=O)C=C3[C@@]4(C)C=C(C#N)C(=O)C(C)(C)[C@@H]4CC[C@@]3(C)[C@]1(C)CC2 [Bardoxolone Methyl] |  | -0.58 |  | -6.77 | -5.05 | -11 | 0.28 | -2.07 | -4.67 | -0.5 | 0.78 | -3.73 | -0.12 | -11.6 | -4.29 | -0.95 | -3.78 | -4.61 | -6.53 | -1.7
12 | FC(F)(F)c1ccc(Nc2nc3ccc(Oc4ccnc(-c5ncc(C(F)(F)F)[nH]5)c4)cc3[nH]2)cc1 [Raf265 derivative] | 1.09 | 1.86 | -0.31 |  | 0.26 | 1.67 | 2.01 | 0.35 | 0.25 | 2.16 | 1.97 | 0.28 | 0.92 | 1.89 | 0.72 | 1.24 | 1.68 | 0.2 | 2.16 | 1.09
13 | CC(C)n1ncnc1-c1cn2c(n1)-c1ccc(O[C@@H](C)C(N)=O)cc1OCC2 | 0.54 | 0.84 | 1.39 | 0.36 | 0.34 | 0.21 | 1.33 | 0.19 | 0.43 | 1.55 | 0.39 | 0.04 | 0.37 | 0.09 | 0.14 | 0.37 | 0.53 | 0.71 | 0.74 | 0.13
